# Legend:
# Assay in all cases: inhibition of PEG-3 promoter-driven reporter – cell-based, HeLa, luciferase, CREF/GAPDH counter-screen panel, dose response (AID 624167)
# [1] = target: PEG-3 (UniProt Q6IN02); details: CREF/GAPDH counter-screens; HeLa PEG-Prom luciferase reporter, overnight, run 1, dose range 1, at 100 µM (top of the series) unless noted
# [2] = target: PEG-3 (UniProt Q6IN02); details: CREF/GAPDH counter-screens; HeLa PEG-Prom luciferase reporter, overnight, run 2, dose range 1, at 100 µM (top of the series) unless noted
# [3] = test system: Rat fibroblasts (CREF); details: CREF/GAPDH counter-screens; run 1, dose range 1, at 100 µM (top of the series)
# [4] = test system: Rat fibroblasts (CREF); details: CREF/GAPDH counter-screens; run 2, dose range 1, at 100 µM (top of the series)
# Sequence of PEG-3 (Q6IN02 whole entry, looked up): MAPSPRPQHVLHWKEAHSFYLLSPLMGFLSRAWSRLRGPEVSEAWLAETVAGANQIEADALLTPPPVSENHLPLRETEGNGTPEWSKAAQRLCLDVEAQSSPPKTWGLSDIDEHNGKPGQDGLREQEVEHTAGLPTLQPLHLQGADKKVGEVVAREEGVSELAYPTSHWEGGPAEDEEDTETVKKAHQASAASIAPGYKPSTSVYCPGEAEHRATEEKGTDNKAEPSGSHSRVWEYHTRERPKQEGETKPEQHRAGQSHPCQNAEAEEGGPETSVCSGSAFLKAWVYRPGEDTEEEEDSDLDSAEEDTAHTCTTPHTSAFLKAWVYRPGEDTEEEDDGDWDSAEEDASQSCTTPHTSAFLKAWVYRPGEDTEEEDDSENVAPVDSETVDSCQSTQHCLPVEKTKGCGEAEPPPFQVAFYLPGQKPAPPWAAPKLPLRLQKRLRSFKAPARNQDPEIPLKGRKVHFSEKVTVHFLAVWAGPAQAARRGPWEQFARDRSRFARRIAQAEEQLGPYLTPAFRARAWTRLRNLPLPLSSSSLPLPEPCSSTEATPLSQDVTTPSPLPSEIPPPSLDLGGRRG
Compound,inhibition [1],inhibition [2],inhibition [3],inhibition [4]
CCN(CC)CCCCNc1ncc2cc(-c3cc(OC)cc(OC)c3)c(NC(=O)NC(C)(C)C)nc2n1,97.1%,101%,,
CC1(C)CC(NCCN2CCN(C3=CC(=C(C#N)C#N)CC(C)(C)C3)CC2)=CC(=C(C#N)C#N)C1,19.6%,44%,,
CCN1CCN(Cc2c(O)ccc3c2O/C(=C\C=C\c2ccccc2)C3=O)CC1,99.1%,101%,,
O=C(NC(c1ccc(F)cc1)c1ccc2ccccc2n1)C1CCN(Cc2cccc(C(F)(F)F)c2)CC1 (configuration not stated),91.2%,94.1%,,
CCOC(=O)c1c(NC(=O)CSc2nnnn2-c2ccccc2OCC)sc2c1CC(C)(C)NC2(C)C,98.8%,102%,,
COc1ccc(-c2cc(C(=O)N3CCN(c4ccccc4F)CC3)c3ccccc3n2)c(OC)c1,27.3%,47.4%,,
CCOC(=O)/C(=C\c1ccccc1)C(=O)CCN1CCOCC1,102%,102%,,
Cc1cccc(CN2C(=O)[C@H]3Cc4c([nH]c5ccccc45)C(C)(C)N3C2=O)c1,97.5%,101%,,
Cc1ccc(S(=O)(=O)N(C)C)cc1NC(=O)c1cncc(Br)c1,82.4%,83.7%,,
Cc1cc(C)c2ccc(N)nc2c1O,"70.1% [run 1, dose range 1, at 50 µM]","67.1% [run 2, dose range 1, at 50 µM]",,
O=C(O)CN1C(=O)/C(=C\c2ccccc2OCc2ccc(Cl)cc2Cl)SC1=S,102%,99.9%,,
Cc1cc(C(=O)CN2C(=O)c3ccccc3S2(=O)=O)c(C)n1C(C)C,101%,94.7%,,
O=C1CCC2S/C(=C/Nc3ccc(C(F)(F)F)cc3)C(=O)N12 (configuration not stated),87.1%,85.3%,,
COC(=O)C1=C(C(=O)OC)C(C(=O)OC)C(C(=O)OC)C(C(=O)OC)(C(=O)OC)C(C(=O)OC)=C1C(=O)OC (configuration not stated),99%,101%,,
CCCOC(=O)c1cccc(Nc2nc(-c3cccnc3)nc3ccccc23)c1,99%,101%,,
Cc1cc(C)c2c(N)c3ccccc3nc2n1,102%,101%,,
COc1cc2c(cc1OC)CN(c1nc(-c3cccnc3)nc3ccccc13)CC2,95.5%,99.1%,,
COC(=O)c1ccccc1-c1ccc(/C=N/Nc2nc(N3CCCC3)nc(N3CCCC3)n2)o1,100%,102%,,
Cc1ccc(Cn2c(=N)n(CC(=O)c3ccccc3)c3ccccc32)cc1,101%,102%,,
CCOC(=O)CN(C(=O)CSc1nnc2c(n1)[nH]c1ccc(F)cc12)c1ccccc1,99.9%,99.2%,,
COc1ccc(-c2oc3ccc(-c4cc(OC)c(OC)c(OC)c4)cc3c2C#Cc2ccccn2)cc1,26.8%,53.3%,,
COc1ccc(-c2cc(C(=O)N(C)Cc3cccc(OC)c3OC)c3ccccc3n2)cc1OC,72.4%,74.7%,,
COC(=O)c1cn(NC(=O)c2cc([N+](=O)[O-])ccc2F)c(=O)c2ccccc12,95.3%,94%,,
CC(=O)c1cccc(NC(=O)c2cccc3c(-c4cccnc4)coc23)c1,36.4%,47%,,
COc1ccc(-c2cc(C(=O)N3CCN(c4ncccn4)CC3)c3ccccc3n2)c(OC)c1,70%,47.8%,,
COc1cccc(N2CCN(CC(=O)Nc3ccccc3C(=O)NCc3ccccc3)CC2)c1,56.8%,70.2%,,

Compound,inhibition [1],inhibition [2],inhibition [3],inhibition [4]
O=C(Nc1ccccc1)c1nc[nH]c1C(=O)NCCCNC(=O)c1[nH]cnc1C(=O)Nc1ccccc1,-24.6%,96.8%,,
COc1ccc(-n2cc(CNC3CCN(C)CC3)c(-c3cccc(F)c3)n2)cc1,100%,101%,,
Cc1ccc2cc3c(N)c4c(C)ccc(C)c4nc3nc2c1,94.6%,93.7%,,
COc1ccc(CC(N)c2csc(Nc3cccc(OC)n3)n2)cc1 (configuration not stated),98.9%,100%,,
CS(=O)(=O)c1ccc(C(=O)NCCN2C(=O)S/C(=C\c3cccnc3)C2=O)cc1[N+](=O)[O-],102%,99.2%,,
CN1CCC(NC(=O)c2cc(-c3cccc(Br)c3)nc3ccccc23)CC1,100%,101%,,
COc1ccccc1NC(=O)c1cc(-c2cc(OC)c(OC)c(OC)c2)nc2ccccc12,47.9%,"50.1% [run 2, dose range 1, at 50 µM]",,
CC(=O)NC(c1ccc(C)cc1)c1cc(Cl)c2cccnc2c1O (configuration not stated),88.1%,89.7%,,
COc1cccc(NC(=O)CN(C)C(=O)c2cc(-c3ccc(F)cc3)nc3ccccc23)c1,102%,99.1%,,
CCc1nc(Sc2nnnn2-c2ccccc2)c2c3c(sc2n1)CCCC3,68.7%,91.8%,,
COC(=O)c1ccc(OCC2c3cc(OC)c(OC)cc3CCN2C(=O)c2ccco2)cc1 (configuration not stated),77.9%,73.5%,,
Cc1cccc(CN2C(=O)/C(=C\c3ccc(C(=O)NCCN4CCOCC4)cc3)Sc3ccccc32)c1,102%,99.5%,,
O=C(Nc1cccc(S(=O)(=O)N2CCOCC2)c1)c1ccc2c(=O)n3c(nc2c1)CCCCC3,96.5%,98%,,
CC(C)(C)OC(=O)CC(S(=O)(=O)c1ccccc1)S(=O)(=O)c1ccccc1,102%,101%,,
CN(C)CCNC(=O)c1sc2nc(-c3ccccc3)cc(C(F)(F)F)c2c1N,102%,102%,,
COC(=O)Cc1[nH]n(-c2nc3ccccc3s2)c(=O)c1C(C)=Nc1ccc(Cl)cc1,88.1%,94.2%,,
CC(C)N1CCc2c(sc(NC(=O)c3cc4cc([N+](=O)[O-])ccc4s3)c2C(N)=O)C1,98.8%,101%,,
COc1cc(NC(=O)c2cccc(C)c2)ccc1NC(=O)c1cc2ccccc2o1,"76.6% [run 1, dose range 1, at 50 µM]","94.6% [run 2, dose range 1, at 50 µM]",,
COc1ccc(-c2nc(NC(=O)c3n[nH]c(=O)c4ccccc34)sc2C)cc1,14%,30.7%,,
CC1(Cc2ccc(Cl)c(Cl)c2)C(=O)Nc2ccc(S(=O)(=O)NC3CCCCC3)cc21 (configuration not stated),92.8%,95.4%,,
CCN1CCN(Cc2ccc(NC(=O)c3cc(NC(=O)c4ccno4)cc(OC)c3)cc2C(F)(F)F)CC1,95.5%,102%,,
O=C(O)c1cccc(COc2ccc(CO)cc2Cl)c1,97.3%,102%,91.5%,91.1%
O=C(CNCCC1=CCCCC1)Nc1ccc(N2CCCCCC2)cc1,102%,102%,99.4%,100%
Cc1cccc(NC(=O)CSc2nc3ccccc3c3nc(CCc4c(C)n[nH]c4C)nn23)c1,97.9%,95.8%,,
CC(=O)c1c(NCCc2ccccc2)nc(=S)n(-c2ccccc2)c1C,99.6%,99%,,
COc1cccc(NC(=O)CN(C)C(=O)c2cccnc2Nc2cccc(C(F)(F)F)c2)c1,102%,102%,,

Compound,inhibition [1],inhibition [2],inhibition [3],inhibition [4]
CCCC(=O)NC(c1ccc(OC)cc1)c1ccc2cccnc2c1O (configuration not stated),66.6%,88.5%,28.1%,99.5%
Oc1cccc(C(Nc2nccs2)c2ccc3cccnc3c2O)c1 (configuration not stated),97.4%,98.7%,,
COc1ccc(C)cc1Nc1n[n+](-c2ccccc2)c(-c2ccc(N(C)C)cc2)s1,97.2%,100%,,
c1ccc(-c2cc(-c3nc4ccccc4[nH]3)c3ccccc3n2)cc1,86.8%,88.6%,,
O=C(Sc1cccc2cccnc12)c1ccccc1Br,99.3%,93.8%,,
COc1ccc(-c2cc(C(=O)N(C)Cc3ccccc3F)c3ccccc3n2)cc1OC,97.1%,94.9%,,
Cc1ccc(NC(=O)Nc2ccnc(-c3cccnc3)n2)cc1,44.3%,8.15%,,
O=C(OCC(F)(F)F)c1cccc(COc2ccc3ccccc3c2)c1,96.5%,92.4%,86.6%,85.7%
COc1ccccc1NC(=S)NC1CCCCCCCCCCC1,48.3%,"102% [run 2, dose range 1, at 50 µM]",,
CC(=O)N1CCCC(c2cc(C(=O)Nc3ccccc3)no2)C1 (configuration not stated),100%,90.2%,93.1%,92%
CN=c1scc(-c2ccccc2F)n1/N=C/c1ccc[nH]1,98.7%,99.8%,100%,100%
COc1cc(C(=O)/C=C/c2cccnc2)c([N+](=O)[O-])cc1OC,102%,99.8%,,
CCN(Cc1ccccc1)S(=O)(=O)c1ccc(C(=O)N(CCCN(C)C)c2nc3cc4c(cc3s2)OCO4)cc1,102%,101%,,
CC1=CC(C)[C@H](/C=N/n2c(=O)[nH]c3c([nH]c4ccc(Br)cc43)c2=O)C(C)C1 (some centres not stated),12.7%,"77.5% [run 2, dose range 1, at 12.5 µM]",,
Cc1cccc(OCC(=O)NCC(=O)N/N=C/c2cc(Br)cc(Br)c2O)c1,75%,86.2%,65.6%,74.7%
CCOc1cc(CNCCCN2CCOCC2)ccc1OCC(=O)Nc1cccc2ccccc12,100%,101%,,
Cc1cc(C)c(C)c(S(=O)(=O)N2CCN(C(=O)c3cc(=O)[nH]c4ccccc34)CC2)c1C,82.1%,83.8%,34.6%,90.5%
Cc1ccc(-n2[nH]c(=O)c(-c3ccccn3)c2C)cc1,94.8%,90.3%,86.5%,87.2%
O=C(Cn1ncc(Cl)c(Cl)c1=O)N1CCN(Cc2ccccc2)CC1,95.2%,98.8%,,
O=S(=O)(NC1CC(NS(=O)(=O)OCC(Cl)(Cl)Cl)C2CCCCC12)OCC(Cl)(Cl)Cl (configuration not stated),102%,99.2%,,
CN(C)c1ccc(NC(=S)c2ccccn2)cc1,93.1%,85.4%,94.4%,96.1%
CN(C)CCNc1ncnc2c1ncn2[C@H]1CN(Cc2ccc(-c3ccccc3)cc2)C[C@@H](CO)O1,100%,101%,,
CCOC(=O)C1=C(COCCN)NC(C)=C(C(=O)OC)C1c1ccccc1Cl (configuration not stated),98.7%,100%,,
Cc1cc(Br)ccc1NC(=O)CNC(=O)Cn1ncc(Cl)c(Cl)c1=O,99.8%,94.5%,48.9%,96.9%
CCOc1ccc2nc(NC(=O)c3ccccn3)sc2c1,88%,83.6%,87.1%,83.4%
CN(C)c1ccc(/C=C/c2ccc3ccccc3n2)cc1,96.6%,96%,96.6%,95.8%
